# Data published in the OligoGym collection.
# Experiments:
# Experiment in all cases: pooled miR-30 sensor sort-seq; sequence = guide strand
# Conditions in all cases: shRNA
# MCM6 = molecular target: MCM6
# MED17 = molecular target: MED17
# MED28 = molecular target: MED28
# MEPCE = molecular target: MEPCE
# MMADHC = molecular target: MMADHC
# MOBKL1B = molecular target: MOBKL1B
# MPDU1 = molecular target: MPDU1
# MON2 = molecular target: MON2
# MPG = molecular target: MPG
# MOV10 = molecular target: MOV10
# Further: reference of the scale not given here.
sequence,measurement,setting,value
TTACACATGAAAACAAAGGTAT,sensor-assay potency score (higher = more potent),MCM6,-0.0386
TTTGGTTCCAACTTCACTGGGA,sensor-assay potency score (higher = more potent),MCM6,1.01
TATTACTGCACAGTCATCTTAC,sensor-assay potency score (higher = more potent),MED17,-0.307
TAGTTCTGACACATCCTCTTTG,sensor-assay potency score (higher = more potent),MED28,-0.787
TAAAATGAACTCATTATCTGGC,sensor-assay potency score (higher = more potent),MED28,0.719
TATCTCTGATTCGATTTCCTTC,sensor-assay potency score (higher = more potent),MCM6,-0.514
ATATCTTCTGATATCATCGAGG,sensor-assay potency score (higher = more potent),MCM6,-0.536
TTGTTGGGGAAGACTGATGTGT,sensor-assay potency score (higher = more potent),MEPCE,-0.599
TTTGCCATTAGCTACTTCTGGA,sensor-assay potency score (higher = more potent),MMADHC,-0.35
TTCTTCACTCCAAACAGTCATA,sensor-assay potency score (higher = more potent),MMADHC,-1.24
AATATTAGTACCATCTGCCCAG,sensor-assay potency score (higher = more potent),MOBKL1B,0.0511
TTTTGGTGCAGAACATTTGATT,sensor-assay potency score (higher = more potent),MOBKL1B,-0.935
TAATAGTACATGTACAGGGCTT,sensor-assay potency score (higher = more potent),MPDU1,-0.0728
TACAATATCACGAAAAACCTTG,sensor-assay potency score (higher = more potent),MON2,-0.21
TTCTTTTGCCCCATCCGTCGGC,sensor-assay potency score (higher = more potent),MPG,-0.549
TAGTGCATGACCAGGAAGCAGA,sensor-assay potency score (higher = more potent),MPDU1,-0.943
TACAGCTTCATCCTGTGCCAGG,sensor-assay potency score (higher = more potent),MPG,-1.03
TTCATGCAGAAGTACATGCCGT,sensor-assay potency score (higher = more potent),MPG,-0.872
TTAATTGCCTCCACTAACGTGA,sensor-assay potency score (higher = more potent),MOV10,0.283
TATTTGACCAACAAATTCCTTA,sensor-assay potency score (higher = more potent),MON2,-0.301
TTGATCTCTGCGATCTCCTTAG,sensor-assay potency score (higher = more potent),MOV10,-0.607
TGAATGGAAGTGAAGATTCGGG,sensor-assay potency score (higher = more potent),MPDU1,-0.586
TGGTCGAAGAACTCCAACCCCA,sensor-assay potency score (higher = more potent),MPG,-1.62
AACATCTACAACTATTTGCAGG,sensor-assay potency score (higher = more potent),MON2,-1.11
TCCTCTGTAGTGCATGACCAGG,sensor-assay potency score (higher = more potent),MPDU1,-1.87
TAGCTGGTCGCTGCTTCTTTTG,sensor-assay potency score (higher = more potent),MPG,-2.15
TAAAAGAATCGGCACGAGCAGC,sensor-assay potency score (higher = more potent),MPDU1,-0.833
TTCTTCTACTGAACCCACCTTC,sensor-assay potency score (higher = more potent),MOV10,-0.0526
TTTCTCAGGTAAAAGAATCGGC,sensor-assay potency score (higher = more potent),MPDU1,0.459
AAGAACTCCAACCCCAGTCGGG,sensor-assay potency score (higher = more potent),MPG,-0.896
TTTCTTTACAGAACTCCAGGAA,sensor-assay potency score (higher = more potent),MOV10,-0.0759
AAGCTGATCTTGAAGTCGCGGT,sensor-assay potency score (higher = more potent),MOV10,0.0595
ATGCTGTAGACCATGGTCCCAG,sensor-assay potency score (higher = more potent),MPDU1,-1.15
TTACACAGCTGGAAATTGCTGC,sensor-assay potency score (higher = more potent),MPDU1,0.224
TTCAGGTAGGAAGTCACTGTGG,sensor-assay potency score (higher = more potent),MOV10,-0.627
TAGTCGAAAACAAAGAACGATT,sensor-assay potency score (higher = more potent),MON2,-1.16
TTGTACAGGGAGTTGTAGGTGA,sensor-assay potency score (higher = more potent),MOV10,0.0022
TTCCACTAAAAGAAAACCCTGG,sensor-assay potency score (higher = more potent),MPDU1,0.439
TCATGCAGAAGTACATGCCGTA,sensor-assay potency score (higher = more potent),MPG,0.083
TTGGTCGTAGCATTTCTCAGGT,sensor-assay potency score (higher = more potent),MPDU1,0.125
TAACGTGACAGTCTTGCCGGTG,sensor-assay potency score (higher = more potent),MOV10,-0.472
TCGACCACACTGACCCAGGGGC,sensor-assay potency score (higher = more potent),MPG,-0.746
